{"source": "PubChem BioAssay (Tox21)", "key": {"[1]": {"target": "Luciferin 4-monooxygenase (Photinus pyralis) (UniProt P08659)", "sequence (P08659 whole entry, looked up)": "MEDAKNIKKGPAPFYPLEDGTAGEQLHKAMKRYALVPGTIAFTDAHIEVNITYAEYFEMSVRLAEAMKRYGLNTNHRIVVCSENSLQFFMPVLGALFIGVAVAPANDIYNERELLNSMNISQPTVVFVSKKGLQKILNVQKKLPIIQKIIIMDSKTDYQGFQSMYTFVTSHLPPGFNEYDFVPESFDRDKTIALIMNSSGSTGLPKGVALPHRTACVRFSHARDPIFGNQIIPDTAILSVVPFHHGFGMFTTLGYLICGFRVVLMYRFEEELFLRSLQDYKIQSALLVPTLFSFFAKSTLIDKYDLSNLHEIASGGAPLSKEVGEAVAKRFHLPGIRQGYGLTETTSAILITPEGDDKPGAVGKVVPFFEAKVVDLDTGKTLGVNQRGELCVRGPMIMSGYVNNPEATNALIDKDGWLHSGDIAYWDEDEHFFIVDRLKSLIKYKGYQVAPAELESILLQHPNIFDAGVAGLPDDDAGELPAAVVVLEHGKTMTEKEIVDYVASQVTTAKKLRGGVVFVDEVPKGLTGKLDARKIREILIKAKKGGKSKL", "assay": "qHTS assay to identify small molecule inhibitors of firefly luciferase (AID 1224835); also: nearly all actives have a fitted effect of over 25% in size; also: potency is read from the fitted curve at half-maximal effect", "conditions": "purified P. pyralis luciferase, luminescence inhibition; series mostly up to 52.9 µM", "how_it_was_run": "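Biochemical qHTS: compounds run as interplate titrations against purified firefly enzyme, with D-luciferin and ATP each at its KM concentration. Light output recorded by CCD imaging.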"}, "[2]": {"assay": "qHTS assay to identify small molecule antagonists of the constitutive androstane receptor (CAR) signaling pathway - cell viability counter screen (AID 1224837); also: nearly all actives have a fitted effect of over 45% in size", "conditions": "HepG2-CYP2B6-hCAR viability, CellTiter-Fluor, 23 h, co-treated with 50 nM CITCO; series mostly up to 92.4 µM", "how_it_was_run": "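HepG2 cells stably carrying hCAR and CYP2B6-2.2kb reporter, stimulated with 50 nM CITCO and compounds at 15 concentrations for 23 h at 37 C. Viability measured by CellTiter-Fluor fluorescence.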"}, "[3]": {"target": "Nuclear receptor subfamily 1 group I member 3 (Homo sapiens) (UniProt Q14994)", "sequence (Q14994 whole entry, looked up)": "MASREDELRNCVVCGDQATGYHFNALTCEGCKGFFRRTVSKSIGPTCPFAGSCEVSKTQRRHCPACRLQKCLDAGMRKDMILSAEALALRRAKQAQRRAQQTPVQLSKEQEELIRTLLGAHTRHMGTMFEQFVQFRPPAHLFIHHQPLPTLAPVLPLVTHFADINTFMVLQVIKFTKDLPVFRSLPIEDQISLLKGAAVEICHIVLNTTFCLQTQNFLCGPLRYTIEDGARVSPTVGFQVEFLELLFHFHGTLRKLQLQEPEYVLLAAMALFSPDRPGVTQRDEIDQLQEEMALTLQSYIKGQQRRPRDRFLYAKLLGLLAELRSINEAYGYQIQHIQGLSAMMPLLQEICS", "assay": "qHTS assay to identify small molecule antagonists of the constitutive androstane receptor (CAR) signaling pathway (AID 1224838); also: nearly all actives have a fitted effect of over 40% in size", "conditions": "HepG2-CYP2B6-hCAR luciferase, CITCO-stimulated, 24 h; series mostly up to 92.4 µM", "how_it_was_run": "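HepG2 cells stably carrying hCAR and a CYP2B6-2.2kb luciferase reporter, seeded 4 hrs before compound (15 concentrations). Stimulated with 50 nM CITCO for 24 hr at 37 C. ONE-Glo luminescence read after 30 min at room temperature.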"}, "[4]": {"target": "Nuclear receptor subfamily 1 group I member 3 (Homo sapiens) (UniProt Q14994)", "assay": "qHTS assay to identify small molecule agonists of the constitutive androstane receptor (CAR) signaling pathway (AID 1224839); also: nearly all actives have a fitted effect of over 15% in size; also: potency is read from the fitted curve at half-maximal effect", "conditions": "HepG2 hCAR CYP2B6-luciferase, agonist mode, 24 h; series mostly up to 92.4 µM", "how_it_was_run": "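HepG2 cells stably expressing hCAR and a CYP2B6-2.2kb luciferase reporter were treated with compounds at 15 concentrations plus 0.75 uM PK11195 (final) for 24 h at 37 C; luminescence was read after ONE-Glo addition.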"}, "[5]": {"assay": "qHTS assay to identify small molecule antagonists of the estrogen related receptor signaling pathway with the pleiotropic PPARgamma coactivator (PGC) from Tox21 10K library - cell viability counter screen (AID 1224840; active = well fitted cell-killing curve with a large enough effect in the repeat runs, not every such curve was filed as active; also: nearly all actives have a fitted effect of over 40% in size)", "conditions": "PGC/ERR reporter cells viability, CellTiter-Fluor, 17.5 h; series mostly up to 92.4 µM", "how_it_was_run": "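PGC/ERR cells (2,000/well) plated 6 h, then compound-treated for 17.5 h at 37 C. Viability measured by CellTiter-Fluor fluorescence after 30 min at 37 C, multiplexed with the pathway assay.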"}, "[6]": {"assay": "qHTS assay to identify small molecule agonists of the estrogen related receptor signaling pathway with the pleiotropic PPARgamma coactivator (PGC) from Tox21 10K library (AID 1224842); also: nearly all actives have a fitted effect of over 15% in size; also: potency is read from the fitted curve at half-maximal effect", "conditions": "PGC/ERR reporter cell line, luciferase ONE-Glo, 18 h; series mostly up to 92.4 µM", "how_it_was_run": "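PGC/ERR reporter cell line, 2,000 cells per well, incubated 6 h at 37 C before 23 nL compound in DMSO was added. After 18 h at 37 C, One-Glo luminescence read following 30 min at room temperature.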"}, "[7]": {"assay": "qHTS assay to identify small molecule antagonists of the estrogen related receptor signaling pathway with the pleiotropic PPARgamma coactivator (PGC) from Tox21 10K library (AID 1224841; call rule not given here; also: actives are mostly falling curves and most rising ones were filed inactive; nearly all actives have a fitted effect of over 50% in size; also: potency is read from the fitted curve at half-maximal effect)", "conditions": "PGC/ERR reporter cell line, ONE-Glo luciferase, 18 h; series mostly up to 92.4 µM", "how_it_was_run": "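PGC/ERR cell line, 2,000 cells/well, pre-incubated 6 hours at 37 C, then exposed to compounds for 18 hours at 37 C; luciferase read with One-Glo luminescence after 30 min at room temperature.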"}, "[8]": {"target": "Thyrotropin receptor (Homo sapiens) (UniProt P16473)", "sequence (P16473 whole entry, looked up)": "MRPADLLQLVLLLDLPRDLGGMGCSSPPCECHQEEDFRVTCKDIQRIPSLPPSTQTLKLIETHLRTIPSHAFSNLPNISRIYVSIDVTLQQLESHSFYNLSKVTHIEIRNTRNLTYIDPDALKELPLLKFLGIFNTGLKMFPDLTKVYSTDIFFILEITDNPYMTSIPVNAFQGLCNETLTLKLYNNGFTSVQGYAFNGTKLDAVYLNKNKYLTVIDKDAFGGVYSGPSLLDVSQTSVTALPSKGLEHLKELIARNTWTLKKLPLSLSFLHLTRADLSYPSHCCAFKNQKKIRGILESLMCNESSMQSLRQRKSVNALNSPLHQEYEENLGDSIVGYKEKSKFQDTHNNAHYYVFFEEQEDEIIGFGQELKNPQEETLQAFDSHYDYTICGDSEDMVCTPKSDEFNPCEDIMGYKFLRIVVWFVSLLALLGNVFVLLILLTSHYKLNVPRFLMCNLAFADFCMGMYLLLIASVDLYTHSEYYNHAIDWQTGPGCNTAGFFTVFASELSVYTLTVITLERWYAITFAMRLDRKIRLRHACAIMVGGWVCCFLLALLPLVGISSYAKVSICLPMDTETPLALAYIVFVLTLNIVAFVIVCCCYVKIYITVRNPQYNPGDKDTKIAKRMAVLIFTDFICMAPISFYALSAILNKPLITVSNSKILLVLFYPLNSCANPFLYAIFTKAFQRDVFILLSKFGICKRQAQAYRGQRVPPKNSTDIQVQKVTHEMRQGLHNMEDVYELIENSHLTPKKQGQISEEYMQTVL", "assay": "qHTS assay to identify small molecule agonists of the thyroid stimulating hormone receptor (TSHR) signaling pathway (AID 1224843; calls by dose curve; also: nearly all actives have a fitted effect of over 45% in size)", "conditions": "TSHR-HEK293 cells, cAMP HTRF, agonist mode, 30 min; series mostly up to 92.4 µM", "how_it_was_run": "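TSHR-HEK293 cells in agonist mode, 30 min room-temperature step, then cAMP measured by competitive HTRF (cAMP-d2 with anti-cAMP cryptate) after 1 h at room temperature. Tested at 15 concentrations in triplicate.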"}, "[9]": {"assay": "qHTS assay to identify small molecule antagonists of the estrogen related receptor (ERR) signaling pathway from Tox21 library - cell viability counter screen (AID 1224834); also: nearly all actives have a fitted effect of over 30% in size; also: potency is read from the fitted curve at half-maximal effect", "conditions": "ERR reporter cells viability, CellTiter-Fluor, 17.5 h; series mostly up to 92.4 µM", "how_it_was_run": "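ERR reporter cells, 2,000 per well, rested 6 h, then exposed to compound in DMSO for 17.5 hours at 37 C. Viability read as fluorescence after 30 min with CellTiter-Fluor.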"}, "[10]": {"assay": "qHTS assay to identify small molecule agonists of the constitutive androstane receptor (CAR) signaling pathway - cell viability counter screen (AID 1224836); also: nearly all actives have a fitted effect of over 45% in size", "conditions": "HepG2-CYP2B6-hCAR viability, CellTiter-Fluor, 23 h, PK11195 added to every well; series mostly up to 92.4 µM", "how_it_was_run": "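HepG2 cells stably carrying hCAR and a CYP2B6-2.2kb reporter were plated 4 h, then given compounds at 15 concentrations plus PK11195 (final 0.75 uM). After 23 h at 37 C, viability was read by CellTiter-Fluor fluorescence.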"}}, "note": "Results filed as inconclusive are left out. Entries that show only a call come without a potency. The source made the active and inactive calls. Unless noted, calls follow the shape of the dose curve; as a rule, active = well fitted curve in the direction sought with a large enough effect in the repeat runs; inconclusive = weak or mixed curves; inactive = no such curve, though single readings can be large; an effect the other way counts as inactive or inconclusive."}
{"smiles": "Oc1cccc(O)c1O", "values": [{"measurement": "Potency", "setting": "[1]", "result": "inactive"}, {"measurement": "Potency", "setting": "[2]", "result": "inactive"}, {"measurement": "Potency", "setting": "[3]", "result": "inactive"}, {"measurement": "Potency", "setting": "[4]", "result": "inactive"}, {"measurement": "Potency", "setting": "[5]", "result": "inactive"}, {"measurement": "Potency", "setting": "[6]", "result": "8.56 µM (active)"}]}
{"smiles": "Clc1ccc(Nc2nnc(Cc3ccncc3)c3ccccc23)cc1", "values": [{"measurement": "Potency", "setting": "[3]", "result": "inactive"}, {"measurement": "Potency", "setting": "[4]", "result": "7.5 µM (active)"}, {"measurement": "Potency", "setting": "[5]", "result": "inactive"}, {"measurement": "Potency", "setting": "[7]", "result": "13.3 µM (active)"}, {"measurement": "Potency", "setting": "[6]", "result": "inactive"}, {"measurement": "Potency", "setting": "[8]", "result": "inactive"}]}
{"smiles": "COc1ccccc1NC(=O)c1cc2ccccc2cc1O", "values": [{"measurement": "Potency", "setting": "[1]", "result": "17.8 µM (active)"}, {"measurement": "Potency", "setting": "[2]", "result": "inactive"}, {"measurement": "Potency", "setting": "[3]", "result": "inactive"}, {"measurement": "Potency", "setting": "[4]", "result": "17.2 µM (active)"}, {"measurement": "Potency", "setting": "[5]", "result": "inactive"}, {"measurement": "Potency", "setting": "[7]", "result": "15.4 µM (active)"}, {"measurement": "Potency", "setting": "[6]", "result": "inactive"}, {"measurement": "Potency", "setting": "[8]", "result": "inactive"}]}
{"smiles": "COc1ccccc1N1CCN(CC(O)COc2cccc3ccccc23)CC1", "note": "(stereo not drawn)", "values": [{"measurement": "Potency", "setting": "[1]", "result": "inactive"}, {"measurement": "Potency", "setting": "[3]", "result": "inactive"}, {"measurement": "Potency", "setting": "[4]", "result": "inactive"}, {"measurement": "Potency", "setting": "[5]", "result": "inactive"}, {"measurement": "Potency", "setting": "[8]", "result": "inactive"}]}
{"smiles": "C[C@@H](O)[C@H]1C(=O)N2C(C(=O)O)=C([C@H]3CCCO3)S[C@H]12", "values": [{"measurement": "Potency", "setting": "[9]", "result": "inactive"}, {"measurement": "Potency", "setting": "[2]", "result": "inactive"}, {"measurement": "Potency", "setting": "[5]", "result": "inactive"}, {"measurement": "Potency", "setting": "[8]", "result": "inactive"}]}
{"smiles": "CN(C)CCC=C1c2ccccc2C=Cc2ccccc21", "values": [{"measurement": "Potency", "setting": "[1]", "result": "inactive"}, {"measurement": "Potency", "setting": "[3]", "result": "inactive"}, {"measurement": "Potency", "setting": "[4]", "result": "inactive"}, {"measurement": "Potency", "setting": "[5]", "result": "inactive"}, {"measurement": "Potency", "setting": "[7]", "result": "inactive"}, {"measurement": "Potency", "setting": "[6]", "result": "inactive"}]}
{"smiles": "O=C1c2ccccc2C(=O)C1(O)O", "values": [{"measurement": "Potency", "setting": "[1]", "result": "inactive"}, {"measurement": "Potency", "setting": "[4]", "result": "inactive"}, {"measurement": "Potency", "setting": "[5]", "result": "inactive"}, {"measurement": "Potency", "setting": "[7]", "result": "inactive"}, {"measurement": "Potency", "setting": "[6]", "result": "inactive"}]}
{"smiles": "C/C=C(/C(=C/C)c1ccc(O)cc1)c1ccc(O)cc1", "values": [{"measurement": "Potency", "setting": "[1]", "result": "inactive"}, {"measurement": "Potency", "setting": "[10]", "result": "inactive"}, {"measurement": "Potency", "setting": "[2]", "result": "inactive"}, {"measurement": "Potency", "setting": "[3]", "result": "inactive"}, {"measurement": "Potency", "setting": "[4]", "result": "inactive"}, {"measurement": "Potency", "setting": "[5]", "result": "inactive"}, {"measurement": "Potency", "setting": "[8]", "result": "inactive"}]}
{"smiles": "CN1CCCC(CC2c3ccccc3Sc3ccccc32)C1", "note": "(stereo not drawn)", "values": [{"measurement": "Potency", "setting": "[9]", "result": "26.6 µM (active)"}, {"measurement": "Potency", "setting": "[2]", "result": "inactive"}, {"measurement": "Potency", "setting": "[4]", "result": "inactive"}, {"measurement": "Potency", "setting": "[7]", "result": "inactive"}, {"measurement": "Potency", "setting": "[8]", "result": "inactive"}]}
{"smiles": "O=[N+]([O-])c1ccc(Nc2ccc(Nc3ccccc3)c(S(=O)(=O)O)c2)c([N+](=O)[O-])c1", "values": [{"measurement": "Potency", "setting": "[1]", "result": "inactive"}, {"measurement": "Potency", "setting": "[2]", "result": "inactive"}, {"measurement": "Potency", "setting": "[3]", "result": "inactive"}, {"measurement": "Potency", "setting": "[4]", "result": "inactive"}, {"measurement": "Potency", "setting": "[5]", "result": "inactive"}, {"measurement": "Potency", "setting": "[8]", "result": "inactive"}]}
